According to ChEMBL document CHEMBL1157539, “Thousands of chemical starting points for antimalarial lead identification” (Nature, 2010):

Experiments:
Format in all cases: functional
Plasmodium falciparum [1] = test: GSK_TCMDC: Inhibition of Plasmodium falciparum 3D7 in whole red blood cells, using parasite LDH activity as an index of growth. Test compounds present at 2uM
Plasmodium falciparum [2] = test: GSK_TCMDC: Inhibition of Plasmodium falciparum Dd2 in whole red blood cells, using parasite LDH activity as an index of growth. Test compounds present at 2uM
HepG2 = test: GSK_TCMDC: Percent inhibition of human HepG2 cell line. Test compounds present at 10uM.

SMILES	Inhibition (Plasmodium falciparum [1]) [%]	Inhibition (Plasmodium falciparum [2]) [%]	Inhibition (HepG2) [%]
COc1cc(Cc2cnc(N)nc2N)cc(OCCCc2cc(OCc3ccccc3)no2)c1OC	86	4	30
COc1cccc(-c2cc(C(F)(F)F)n3ncc(C(=O)Nc4cc(C)ccc4O)c3n2)c1	98	99	0
Cc1cc(NC(=O)CCCN2CCN(c3cccc(Cl)c3Cl)CC2)ccc1N1CCN(C(C)C)CC1.Cl	100	53	86
Cc1sc(NC(=O)c2ccc([N+](=O)[O-])cc2Cl)c(C(N)=O)c1C	94	2	2
COc1cc(C=CC(=O)N2CCC3(CC2)CC(=O)c2ccccc2O3)cc(OC)c1OC	88	66	7
O=C(Nc1ccccc1)c1c[nH]cn1	92	0	0
O=C(Nc1cc(C(F)(F)F)cc(C(F)(F)F)c1)N1CCC(CCN2CCC(c3c[nH]c4ccccc34)CC2)CC1	91	16	17
COc1ccc2nccc([C@@H](O)CN3CCC(NC(=O)c4ccc(C5(C(F)(F)F)N=N5)cc4)CC3)c2c1	97	41	8
CCn1c(Sc2ccc([N+](=O)[O-])c(C#N)c2)nnc1-c1ccc(Cl)cc1	93	7	2
CCCCCc1cc(O)c2c(c1)OC(C)(C)C=C2C1=CCN(Cc2ccsc2)CC1	98	48	20
COC(=O)c1ccc2nc(-c3ccc(C(=O)NCc4ccc(Cl)c(Cl)c4)cc3)[nH]c2c1	95	3	1
